# Assay results from PubChem BioAssay (NCATS).
# Results filed as inconclusive are left out. Where a call stands in place of a potency, no number is given. Unmarked numbers belong to inactive results. The source made the active and inactive calls. Calls follow the shape of the dose curve; as a rule, active = well fitted inhibition curve with a large enough effect; inconclusive = small, poorly fitted or top-dose-only effect; inactive = flat fitted curve, though single readings scatter.
# Tests used:
# JCK = experiment: qHTS profiling for inhibitors of Plasmodium falciparum proliferation (AID 504749); conditions: P. falciparum in erythrocytes, SYBR Green DNA, 72 h; series mostly up to 28.7 µM
# Outline: (§1)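 P. falciparum-infected erythrocytes (0.3% parasitemia, 2.5% hematocrit final) were exposed to compounds for 72 h at 37 C in 5% CO2, then lysed with SYBR Green buffer overnight at room temperature; parasite DNA fluorescence was normalized to artemisinin and DMSO controls.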
# N140 = experiment: as above; conditions: P. falciparum in erythrocytes, SYBR Green DNA, 72 h; series mostly up to 28.7 µM
# Outline: as §1
# P93_24 = experiment: as above; conditions: P. falciparum in erythrocytes, SYBR Green DNA, 72 h; series mostly up to 28.7 µM
# Outline: as §1
# P94_40 = experiment: as above; conditions: P. falciparum in erythrocytes, SYBR Green DNA, 72 h; series mostly up to 28.7 µM
# Outline: as §1
# PAD = experiment: as above; conditions: P. falciparum in erythrocytes, SYBR Green DNA, 72 h; series mostly up to 28.7 µM
# Outline: as §1
# PC15 = experiment: as above; conditions: P. falciparum in erythrocytes, SYBR Green DNA, 72 h; series mostly up to 28.7 µM
# Outline: as §1
# PC26 = experiment: as above; conditions: P. falciparum in erythrocytes, SYBR Green DNA, 72 h; series mostly up to 28.7 µM
# Outline: as §1
# PC49 = experiment: as above; conditions: P. falciparum in erythrocytes, SYBR Green DNA, 72 h; series mostly up to 28.7 µM
# Outline: as §1
# SC27B = experiment: as above; conditions: P. falciparum in erythrocytes, SYBR Green DNA, 72 h; series mostly up to 28.7 µM
# Outline: as §1
# TAB109 = experiment: as above; conditions: P. falciparum in erythrocytes, SYBR Green DNA, 72 h; series mostly up to 28.7 µM
# Outline: as §1
# TAB113 = experiment: as above; conditions: P. falciparum in erythrocytes, SYBR Green DNA, 72 h; series mostly up to 28.7 µM
# Outline: as §1
# TAB165 = experiment: as above; conditions: P. falciparum in erythrocytes, SYBR Green DNA, 72 h; series mostly up to 28.7 µM
# Outline: as §1
# W2 = experiment: as above; conditions: P. falciparum in erythrocytes, SYBR Green DNA, 72 h; series mostly up to 28.7 µM
# Outline: as §1
# CRL-7250 = normal cell line; experiment: Cytotoxic Profiling of Annotated Libraries Using Quantitative High-Throughput Screening (AID 1296008); conditions: Five cell lines viability, CellTiter-Glo ATP luminescence, 48-72 h; max response: active compounds read low
# Outline: (§2)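 Compounds were pin-transferred onto cells and incubated 48 or 72 hr at 37 degree Celsius, 95% humidity. CellTiter-Glo was added, plates sat 10 min at room temperature, then ATP-coupled luminescence was imaged as the viability read-out.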
# HEK293 = experiment: as above; conditions: Five cell lines viability, CellTiter-Glo ATP luminescence, 48-72 h; max response: active compounds read low
# Outline: as §2
# HaCat = experiment: as above; conditions: Five cell lines viability, CellTiter-Glo ATP luminescence, 48-72 h; max response: active compounds read low
# Outline: as §2
# KB-3-1 = experiment: as above; conditions: Five cell lines viability, CellTiter-Glo ATP luminescence, 48-72 h; max response: active compounds read low
# Outline: as §2
# NIH3T3 = experiment: as above; conditions: Five cell lines viability, CellTiter-Glo ATP luminescence, 48-72 h; max response: active compounds read low
# Outline: as §2
# Also: nearly all actives have a fitted effect of over 60% in size.
# Potency is read from the fitted curve at half-maximal effect.
structure (smiles),measurement,setting,value
CCN(CC)CC(=O)Nc1c(C)cccc1C,Potency,JCK,inactive
same,Potency,N140,inactive
same,Potency,P93_24,inactive
same,Potency,P94_40,inactive
same,Potency,PAD,inactive
same,Potency,PC15,inactive
same,Potency,PC26,inactive
same,Potency,PC49,inactive
same,Potency,SC27B,inactive
same,Potency,TAB109,inactive
same,Potency,TAB113,inactive
same,Potency,TAB165,inactive
same,Potency,W2,inactive
same,max response,CRL-7250,-12.2%
same,max response,HEK293,-14.5%
same,max response,HaCat,-2.67%
same,max response,KB-3-1,-0.324%
same,outcome,NIH3T3,inactive
O=C(O)CN(CCOCCOCCN(CC(=O)O)CC(=O)O)CC(=O)O,Potency,JCK,inactive
same,Potency,N140,inactive
same,Potency,P93_24,inactive
same,Potency,P94_40,inactive
same,Potency,PAD,inactive
same,Potency,PC15,inactive
same,Potency,PC26,inactive
same,Potency,PC49,inactive
same,Potency,SC27B,inactive
same,Potency,TAB109,inactive
same,Potency,TAB113,inactive
same,Potency,TAB165,inactive
same,Potency,W2,inactive
same,outcome,CRL-7250,inactive
same,max response,HEK293,0.265%
same,max response,HaCat,4.17%
same,max response,KB-3-1,5.76%
same,max response,NIH3T3,-0.882%
O=C(O)CCCCCCCC(=O)O,Potency,JCK,inactive
same,Potency,N140,inactive
same,Potency,P93_24,inactive
same,Potency,P94_40,inactive
same,Potency,PAD,inactive
same,Potency,PC15,inactive
same,Potency,PC26,inactive
same,Potency,PC49,inactive
same,Potency,SC27B,inactive
same,Potency,TAB109,inactive
same,Potency,TAB113,inactive
same,Potency,TAB165,inactive
same,Potency,W2,inactive
same,max response,CRL-7250,-17.5%
same,max response,HEK293,3%
same,max response,HaCat,2.4%
same,max response,KB-3-1,-3.68%
same,outcome,NIH3T3,inactive
O=C(CCNNC(=O)c1ccncc1)NCc1ccccc1,Potency,JCK,inactive
same,Potency,N140,inactive
same,Potency,P93_24,inactive
same,Potency,P94_40,inactive
same,Potency,PAD,inactive
same,Potency,PC15,inactive
same,Potency,PC26,inactive
same,Potency,PC49,inactive
same,Potency,SC27B,inactive
same,Potency,TAB109,inactive
same,Potency,TAB113,inactive
same,Potency,TAB165,inactive
same,max response,CRL-7250,0.469%
same,max response,HEK293,-20%
same,max response,HaCat,-22%
same,max response,KB-3-1,4.64%
same,max response,NIH3T3,-21.8%
CCOC(=O)c1cnc2c(cnn2CC)c1NN=C(C)C,Potency,JCK,inactive
same,Potency,N140,inactive
same,Potency,P93_24,inactive
same,Potency,PAD,inactive
same,Potency,PC15,inactive
same,Potency,PC26,inactive
same,Potency,PC49,inactive
same,Potency,SC27B,inactive
same,Potency,TAB109,inactive
same,Potency,TAB113,inactive
same,Potency,TAB165,inactive
same,max response,CRL-7250,1.67%
same,max response,HEK293,2.79%
same,max response,HaCat,-11.8%
same,max response,KB-3-1,7.56%
same,max response,NIH3T3,-3.28%
NC(N)=N/N=C/c1c(Cl)cccc1Cl,Potency,JCK,inactive
same,Potency,PC49,inactive
same,Potency,SC27B,inactive
same,Potency,W2,12 µM (active)
same,max response,CRL-7250,3.75%
same,Potency,HEK293,18.8 µM (active)
same,max response,HaCat,-6.3%
same,max response,KB-3-1,0.665%
same,max response,NIH3T3,3.93%
Nc1ncn([C@@H]2O[C@H](CO)[C@@H](O)[C@H]2O)c(=O)n1,Potency,JCK,inactive
same,Potency,N140,inactive
same,Potency,P93_24,inactive
same,Potency,P94_40,inactive
same,Potency,PAD,inactive
same,Potency,PC15,inactive
same,Potency,PC26,inactive
same,Potency,PC49,inactive
same,Potency,SC27B,inactive
same,Potency,TAB109,inactive
same,Potency,TAB113,inactive
same,Potency,TAB165,inactive
same,Potency,W2,inactive
same,Potency,CRL-7250,7.5 µM (active)
same,Potency,HEK293,3.35 µM (active)
same,max response,HaCat,-18.5%
same,max response,NIH3T3,-10.9%
